From PubChem BioAssay (Tox21)
Unmarked numbers belong to inactive results. Inconclusive results are not listed. Where a call stands in place of a potency, no number is given. Calls of active or inactive are those of the source. Unless noted, calls come from the whole dose curve; as a rule, active = well fitted curve in the direction sought with a large enough effect in the repeat runs; inconclusive = weak or mixed curves; inactive = no such curve, though single readings can be large; an effect the other way counts as inactive or inconclusive.

What was measured:
[1] = A CellTox Green Cytotoxicity Assay to monitor cytotoxicity in HepG2 cells - 8 hour (AID 1224890); note: nearly all actives have a fitted effect of over 45% in size; note: potency is the fitted concentration of half-maximal effect
Outline: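 Real-time, homogeneous cytotoxicity readout: dead-cell DNA staining by CellTox Green in HepG2 monolayers, fluorescence measured at timed intervals up to 40 h of continuous compound exposure.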

[2] = qHTS assay to identify small molecule antagonists of the estrogen receptor alpha (ER-alpha) signaling pathway using the BG1 cell line in the presence of 0.1 nM 17-beta-estradiol - cell viability counter screen (AID 1259241); note: nearly all actives have a fitted effect of over 40% in size
Outline: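 Estradiol-stimulated (0.1 nM) VM7Luc4E2 cells exposed to compounds 22 hr; viability measured by fluorescence of cleaved CellTiter-Fluor substrate after 30 min.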

[3] = qHTS assay to identify small molecule antagonists of the androgen receptor (AR) signaling pathway using the MDA cell line in the presence of 0.5 nM R1881 - cell viability counter screen (AID 1259242); note: nearly all actives have a fitted effect of over 45% in size
Outline: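 Cytotoxicity toward MDA-kb2 cells is measured by CellTiter-Fluor live-cell protease fluorescence after 16 hr compound exposure at 37C in the presence of 0.5 nM R1881 stimulator.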

[4] = target: Estrogen receptor (Homo sapiens) (UniProt P03372); assay: qHTS assay to identify small molecule antagonists of the estrogen receptor alpha (ER-alpha) signaling pathway using the BG1 cell line in the presence of 0.1 nM 17-beta-estradiol (AID 1259244); note: nearly all actives have a fitted effect of over 50% in size
Sequence of Estrogen receptor (Homo sapiens) (P03372 whole entry, looked up): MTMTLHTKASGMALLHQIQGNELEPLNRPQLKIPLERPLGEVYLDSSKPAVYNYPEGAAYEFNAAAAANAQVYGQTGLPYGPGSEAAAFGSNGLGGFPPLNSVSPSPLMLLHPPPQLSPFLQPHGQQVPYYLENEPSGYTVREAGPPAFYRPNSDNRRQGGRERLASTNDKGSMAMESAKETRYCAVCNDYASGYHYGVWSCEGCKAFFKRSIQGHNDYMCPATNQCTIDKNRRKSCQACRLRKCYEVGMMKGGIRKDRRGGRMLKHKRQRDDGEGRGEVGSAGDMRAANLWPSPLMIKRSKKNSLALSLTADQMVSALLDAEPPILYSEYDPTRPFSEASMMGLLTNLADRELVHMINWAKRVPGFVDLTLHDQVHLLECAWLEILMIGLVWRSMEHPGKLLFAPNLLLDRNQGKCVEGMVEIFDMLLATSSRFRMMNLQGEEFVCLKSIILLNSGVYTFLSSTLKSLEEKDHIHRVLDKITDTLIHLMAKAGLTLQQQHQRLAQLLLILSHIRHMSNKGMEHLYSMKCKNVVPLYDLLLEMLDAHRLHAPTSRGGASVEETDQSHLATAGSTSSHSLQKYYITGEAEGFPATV
Outline: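 After 5 days in hormone-depleted medium (charcoal-stripped serum, no phenol red), VM7Luc4E2 cells were seeded, incubated 24 h, then co-treated with compound and 0.1 nM (final) estradiol for 22 h before luminescence detection.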

[5] = qHTS assay to identify small molecule phospholipidosis (PLD) inducers (AID 1259344; active = well fitted curve in the direction sought with a large enough effect; an effect the other way counts as inactive or inconclusive)
Outline: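 HepG2 cells, 900/well, treated with compound plus LipidTOX Red for 24 h at 37 C; amiodarone positive and DMSO negative controls. Fixed with paraformaldehyde/Hoechst, then high-content imaging scored LipidTOX pit count and integrated intensity per well and per cell.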

[6] = qHTS assay to identify small molecule HDAC inhibitors (AID 1259364); note: nearly all actives have a fitted effect of over 45% in size; note: potency is the fitted concentration of half-maximal effect
Outline: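 Homogeneous cell-based luminescent assay of endogenous class I/II HDAC activity; HCT-116 cells, 2 h compound exposure, 30 min HDAC-Glo development at RT.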

[7] = qHTS assay to identify small molecule HDAC inhibitors - cell viability counter screen (AID 1259365); note: series mostly up to about 92 µM; nearly all actives have a fitted effect of over 50% in size
Outline: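 After overnight seeding at 1,500 cells per well, wild-type HCT-116 cultures took up compounds in DMSO for 2hr at 37 C. Viable cell content came from luminescence with CellTiter-Glo.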

[8] = qHTS assay to identify small molecule agonists of the sonic hedgehog signaling (Shh) pathway - cell viability counter screen (AID 1259366); note: nearly all actives have a fitted effect of over 50% in size
Outline: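 Same-well cytotoxicity read. Gli1-Luc reporter 3T3 cells; compounds 24hr, 37C/5% CO2; CellTiter-Fluor fluorescence.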

[9] = qHTS assay to identify small molecule antagonists of the sonic hedgehog signaling (Shh) pathway - cell viability counter screen (AID 1259367); note: nearly all actives have a fitted effect of over 55% in size
Outline: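 NIH/3T3-derived Gli1-Luc reporter cells, 2,000/well, plated 4 hr before compound addition, then stimulated with conditioned medium for 24 hr at 37C. Viability measured in the same wells by CellTiter-Fluor fluorescence, reagent added at 23 hr for 1 hr.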

[10] = qHTS assay to identify small molecule agonists of the sonic hedgehog signaling (Shh) pathway (AID 1259368; calls by dose curve;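 note: NIH/3T3-derived 3T3Gli1-Luc cells carrying a stable Gli1-driven firefly luciferase reporter; series mostly up to about 92 µM; nearly all actives have a fitted effect of over 15% in size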)
Outline: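 Steps: seed 3T3 Gli1-Luc cells, incubate 4 hr at 37 C, pin-transfer compounds in DMSO alongside a positive control, incubate 24 hr, add luciferase detection reagent, wait 30 min at room temperature, read luminescence.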

[11] = qHTS assay to identify small molecule antagonists of the sonic hedgehog signaling (Shh) pathway (AID 1259369; calls by dose curve; note: nearly all actives have a fitted effect of over 45% in size)
Outline: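 Inhibition of Shh signalling is measured as reduced Gli1-response-element firefly luciferase output in an NIH/3T3-derived stable reporter clone stimulated with conditioned medium for 24hr.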

[12] = target: Estrogen receptor beta (Homo sapiens) (UniProt Q92731); assay: qHTS assay to identify small molecule agonists of the estrogen receptor beta (ER-beta) signaling pathway (AID 1259377; active = well fitted activation curve with a large enough effect in the signal ratio in the repeat runs, not every such curve was filed as active; the % refers to the signal ratio)
Sequence of Estrogen receptor beta (Homo sapiens) (Q92731 whole entry, looked up): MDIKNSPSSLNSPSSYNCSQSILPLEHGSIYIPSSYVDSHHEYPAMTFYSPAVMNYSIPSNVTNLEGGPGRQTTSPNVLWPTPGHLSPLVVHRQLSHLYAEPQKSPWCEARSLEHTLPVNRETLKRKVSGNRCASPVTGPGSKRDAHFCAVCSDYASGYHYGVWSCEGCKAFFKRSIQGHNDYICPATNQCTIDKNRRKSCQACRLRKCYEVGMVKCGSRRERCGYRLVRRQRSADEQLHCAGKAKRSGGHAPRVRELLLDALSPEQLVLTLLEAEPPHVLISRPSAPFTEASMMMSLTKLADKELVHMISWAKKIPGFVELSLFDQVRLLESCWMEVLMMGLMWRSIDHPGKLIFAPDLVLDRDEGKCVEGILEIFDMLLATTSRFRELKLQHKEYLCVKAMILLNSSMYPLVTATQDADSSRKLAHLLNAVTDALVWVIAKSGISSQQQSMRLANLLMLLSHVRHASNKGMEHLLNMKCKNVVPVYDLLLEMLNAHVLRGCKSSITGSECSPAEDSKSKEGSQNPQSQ
Outline: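 Read-out: beta-lactamase FRET fluorescence. Cell line: ER-beta-UAS-bla HEK293T in 2% charcoal-stripped FBS. Exposure: 16 hr at 37C. Substrate step: 2 h at room temperature.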

[13] = target: Estrogen receptor beta (Homo sapiens) (UniProt Q92731); assay: qHTS assay to identify small molecule antagonists of the estrogen receptor beta (ER-beta) signaling pathway (AID 1259378; active = well fitted inhibition curve with a large enough effect in the signal ratio in the repeat runs, not every such curve was filed as active; the % refers to the signal ratio)
Outline: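 ER-beta-UAS-bla HEK293T cells in 2% charcoal-stripped FBS medium treated with compound plus 1nM final 17-beta-estradiol for 16 hr at 37C. Beta-lactamase reporter read by FRET substrate fluorescence after 2 hours at room temperature.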

[14] = qHTS assay to identify small molecule agonists of the androgen receptor (AR) signaling pathway in the presence of an antagonist - cell viability counter screen (AID 1259379);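 note: MDA-kb2 human breast cancer cells carrying an MMTV luciferase reporter; series mostly up to about 92 µM; nearly all actives have a fitted effect of over 25% in size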
Outline: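 Fluorescence from CellTiter-Fluor, added after 15 hr and read 1 hr later, gave cell viability. Cells were MDA-kb2 exposed to compounds (15 concentrations) in the presence of 3.0uM nilutamide at 37C, 0% CO2.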

[15] = qHTS assay to identify small molecule agonists of the estrogen receptor beta (ER-beta) signaling pathway - cell viability counter screen (AID 1259380); note: nearly all actives have a fitted effect of over 30% in size
Outline: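 Same-well viability counter screen. Cells: ER-beta-UAS-bla HEK293T, plated 6 hr before compound, in 2% charcoal-stripped FBS. Compound exposure 16 hr, 37C; viability by CellTiter-Glo luminescence after 30 min at room temperature.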

[16] = qHTS assay to identify small molecule antagonists of the estrogen receptor beta (ER-beta) signaling pathway - cell viability counter screen (AID 1259382); note: series mostly up to about 92 µM; nearly all actives have a fitted effect of over 55% in size
Outline: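 Following a 6 hr plating period, HEK293T cells carrying a UAS-driven beta-lactamase reporter under ER-beta control received compounds and 1nM E2 (final). After 16 hr at 37C and 2 hr substrate loading, CellTiter-Glo luminescence indicated viability.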

[17] = target: Estrogen receptor (Homo sapiens) (UniProt P03372); assay: qHTS assay to identify small molecule agonists of the estrogen receptor alpha (ER-alpha) signaling pathway in the presence of an antagonist (AID 1259383; calls by dose curve; note: top concentration of the series differs between compounds; nearly all actives have a fitted effect of over 15% in size)
Outline: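 Cells are hormone-deprived for 5 days (charcoal-stripped FBS, no phenol red), plated for 24hr, spiked with 10.0nM ICI-182,780, then dosed at 15 concentrations. After 22hr at 37C, ONE-Glo luminescence reports ERE-luciferase activity.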

[18] = qHTS assay to identify small molecule agonists or antagonists of the thyroid stimulating hormone receptor (TSHR) signaling pathway - wild type cell line counter screen (AID 1259384; calls by dose curve)
Outline: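 Wild-type Hek293 cells, 800/well, 18 h at 37C, then compound with Ro20-1724 for 30 min RT. cAMP by HTRF (cAMP-d2/anti-cAMP cryptate), 1 h RT, fluorescence read. 15 concentrations, triplicates.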

[19] = target: Androgen receptor (Homo sapiens) (UniProt P10275); assay: qHTS assay to identify small molecule agonists of the androgen receptor (AR) signaling pathway in the presence of an antagonist (AID 1259381; calls by dose curve; note: nearly all actives have a fitted effect of over 15% in size)
Sequence of Androgen receptor (Homo sapiens) (P10275 whole entry, looked up): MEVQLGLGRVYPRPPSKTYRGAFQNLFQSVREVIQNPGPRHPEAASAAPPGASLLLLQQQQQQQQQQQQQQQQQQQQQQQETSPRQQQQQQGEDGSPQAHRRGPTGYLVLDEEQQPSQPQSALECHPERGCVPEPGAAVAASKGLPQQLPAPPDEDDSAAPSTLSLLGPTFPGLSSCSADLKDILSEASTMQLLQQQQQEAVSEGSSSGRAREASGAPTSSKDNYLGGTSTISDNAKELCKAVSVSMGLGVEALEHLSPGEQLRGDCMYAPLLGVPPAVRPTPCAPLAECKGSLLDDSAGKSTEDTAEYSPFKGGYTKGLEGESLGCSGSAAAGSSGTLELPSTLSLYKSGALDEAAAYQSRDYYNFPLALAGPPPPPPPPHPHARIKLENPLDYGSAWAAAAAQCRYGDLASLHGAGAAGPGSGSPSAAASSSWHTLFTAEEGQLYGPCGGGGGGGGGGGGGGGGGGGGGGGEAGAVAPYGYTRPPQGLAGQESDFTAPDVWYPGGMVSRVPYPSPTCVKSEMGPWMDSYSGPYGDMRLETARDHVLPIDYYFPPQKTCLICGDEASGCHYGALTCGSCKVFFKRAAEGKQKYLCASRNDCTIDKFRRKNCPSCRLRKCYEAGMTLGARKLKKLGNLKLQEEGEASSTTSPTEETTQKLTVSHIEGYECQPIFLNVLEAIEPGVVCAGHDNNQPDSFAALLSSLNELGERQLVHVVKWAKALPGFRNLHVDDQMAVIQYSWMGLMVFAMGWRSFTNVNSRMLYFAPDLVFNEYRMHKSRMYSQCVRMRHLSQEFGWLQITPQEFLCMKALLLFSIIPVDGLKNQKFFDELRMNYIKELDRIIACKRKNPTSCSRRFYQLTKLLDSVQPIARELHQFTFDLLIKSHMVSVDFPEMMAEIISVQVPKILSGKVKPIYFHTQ
Outline: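 Cells are MDA-kb2 (human breast carcinoma, MMTV-luc, AR/GR responsive). Nilutamide is present at 3.0uM final throughout; compounds are added at 15 concentrations and incubated 16hr at 37C before ONE-Glo luminescence detection.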

SMILES | Potency [1] | outcome [2] | Potency [3] | outcome [4] | Potency [5] | Potency [6] | outcome [7] | Potency [8] | Potency [9] | outcome [10] | Potency [11] | outcome [12] | outcome [13] | Potency [14] | Potency [15] | Potency [16] | Potency [17] | outcome [18] | Potency [19]
CC(=O)OCC(=O)[C@@]1(O)CC[C@H]2[C@@H]3CCC4=CC(=O)CC[C@]4(C)[C@H]3C(=O)C[C@@]21C | inactive | inactive | inactive | inactive | inactive | inactive | inactive | inactive | inactive | inactive | inactive | inactive | inactive | inactive | inactive | inactive | inactive | – | –
CCOC(=O)Nc1ccc(NCc2ccc(F)cc2)nc1N | inactive | inactive | inactive | inactive | inactive | – | inactive | – | inactive | inactive | inactive | inactive | inactive | inactive | inactive | – | inactive | inactive | –
Cc1ccc(=O)n(-c2ccccc2)c1 | inactive | inactive | inactive | inactive | inactive | inactive | inactive | – | inactive | inactive | – | inactive | inactive | inactive | inactive | inactive | inactive | inactive | –
O=C(O)c1ccccc1OP(=O)(O)O | inactive | inactive | inactive | inactive | inactive | inactive | inactive | inactive | inactive | – | – | inactive | inactive | inactive | inactive | – | inactive | inactive | –
N=C(N)c1ccc2cc(OC(=O)c3ccc(N=C(N)N)cc3)ccc2c1 | inactive | inactive | inactive | inactive | inactive | 0.0596 µM (active) | inactive | – | inactive | inactive | – | – | – | inactive | inactive | inactive | inactive | – | inactive
Cc1cccc(C)c1NC(=O)C(C)N (stereo unspecified) | 21.3 µM (active) | inactive | inactive | inactive | inactive | – | inactive | – | inactive | inactive | inactive | – | – | inactive | inactive | inactive | inactive | – | –
Nc1c[n+](N2CCOCC2)no1 | inactive | inactive | inactive | inactive | inactive | – | inactive | inactive | inactive | inactive | inactive | inactive | inactive | inactive | inactive | inactive | inactive | – | –
